In PubChem BioAssay:
Calls of active or inactive are those of the source. Unless noted, no rule for the calls is given here.

What was measured:
[1] = tested on: Wnt5a (protein binding on small-molecule microarray); assay: small molecules binding Wnt5a protein – biophysical, small-molecule microarray, 635/667 nm fluorescence, primary screen (AID 1142); details: 635 nm fluorescence, higher = more signal;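 also: fluorescence read at 667 nm with signal to noise per printed feature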
[2] = ATP-based viability of Huh7 replicon cells – cell-based, CellTiter-Glo luminescence, basal, 48 h, cytotoxicity control for HCV replication inhibitor project, primary screen (AID 1143); details: higher = more signal, called active from +8 up or from −8 down;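 also: Huh7 hepatoma cells carrying a hepatitis C replication reporter with no stimulus; test concentration not given here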
[3] = Pseudomonas biofilm growth suppression – PAO1 strain, BacTiter-Glo luminescence, LB-PBS, primary screen (AID 1144); details: P. aeruginosa PAO1 biofilm, 12 h, higher = more signal
[4] = basal CRE-LacZ reporter activity in PC12 – cell-based, unstimulated, primary screen (AID 1145); details: no forskolin, luminescence, 4.5 h, higher = more signal, called active from +8 up or from −8 down
[5] = forskolin-driven CRE-LacZ activity in PC12 – cell-based, CRE-LacZ reporter, forskolin-stimulated, primary screen (AID 1146); details: luminescence, 4.5 h, higher = more signal, called active from +8 up or from −8 down;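 also: PC12 cells with 6xCRE LacZ reporter stimulated by forskolin 10 µM; beta-galactosidase reporter signal reflecting CREB driven transcription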
[6] = target: Streptavidin (Streptomyces avidinii) (UniProt P22629); assay: compounds binding control protein streptavidin – biophysical, small-molecule microarray, 635/667 nm fluorescence, artefact control for SMM compound annotation, primary screen (AID 1147); details: higher = more signal;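 also: signal reflects streptavidin binding to arrayed compounds as a control protein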
[7] = probe aInhba binding on compound microarray – biochemical, small-molecule microarray, 635/667 nm fluorescence, primary screen (AID 1148); details: higher = more signal;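 also: score merges 667nm spot fluorescence with signal-to-noise for antibody binding to printed compounds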
[8] = target: Torsin-1A (Homo sapiens) (UniProt O14656); assay: TOR1A wild-type binding on microarray – cell lysate, small-molecule microarray, lysate, 635/667 nm, primary screen (AID 1149); details: COS7 hTOR1A-WT lysate, 635 nm fluorescence, higher = more signal
[9] = target: Torsin-1A (Homo sapiens) (UniProt O14656); assay: torsin A mutant lysate binding on microarrays – cell lysate, small-molecule microarray, COS7 lysate, 635/667 nm fluorescence, primary screen (AID 1150); details: COS7 hTOR1A mutant lysate, 635 nm fluorescence, higher = more signal;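 also: score pools 667 nm emission and signal to noise measuring lysate protein binding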
[10] = tested on: Sonic hedgehog protein (Shh); assay: Sonic hedgehog microarray binding compounds – biochemical, small-molecule microarray, 635/667 nm fluorescence, primary screen (AID 1151); details: 635 nm fluorescence, higher = more signal;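 also: Shh protein binding to compounds spotted on small-molecule microarray slides; score combines spot fluorescence intensity with signal-to-noise across triplicate slides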

Sequence of Torsin-1A (Homo sapiens) (O14656 whole entry, looked up): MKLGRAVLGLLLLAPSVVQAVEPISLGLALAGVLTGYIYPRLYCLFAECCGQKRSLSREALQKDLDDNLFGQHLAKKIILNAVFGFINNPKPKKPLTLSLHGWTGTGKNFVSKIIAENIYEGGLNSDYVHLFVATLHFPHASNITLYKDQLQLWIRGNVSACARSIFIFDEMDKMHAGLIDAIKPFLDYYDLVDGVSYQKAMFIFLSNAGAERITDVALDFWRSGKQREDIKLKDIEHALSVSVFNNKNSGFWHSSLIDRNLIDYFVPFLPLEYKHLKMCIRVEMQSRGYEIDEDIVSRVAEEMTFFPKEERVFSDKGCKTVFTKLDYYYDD
Sequence of Streptavidin (Streptomyces avidinii) (P22629 whole entry, looked up): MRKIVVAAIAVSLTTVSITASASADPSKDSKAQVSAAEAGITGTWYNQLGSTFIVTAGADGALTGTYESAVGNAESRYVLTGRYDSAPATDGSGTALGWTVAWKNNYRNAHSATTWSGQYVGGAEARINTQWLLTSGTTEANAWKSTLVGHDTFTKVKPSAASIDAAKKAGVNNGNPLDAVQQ

Q: Which results are given for `CN(C)C(=O)[C@]1(CCC(=O)OC(C)(C)C)N=C(c2ccc(OCCCO)cc2)O[C@@H]1c1ccccc1CN=[N+]=[N-]`?
A: composite z-score [1]: 1.44; z-score [2]: -1.5 (inactive); z-score [3]: -1.42 (inactive); z-score [4]: -0.744 (inactive); z-score [5]: -0.147 (inactive); composite z-score [6]: 0.588; composite z-score [7]: -0.071; composite z-score [8]: 1.53; composite z-score [9]: 1.24; composite z-score [10]: -0.646

Q: What does the source list for `O=C(C1N=C(c2ccc(OCCCO)cc2)N(c2ccccc2)O1)N1CCCCC1` (stereo not given)?
A: composite z-score [1]: 0.296; z-score [2]: -0.163 (inactive); z-score [3]: 1.52 (inactive); z-score [4]: 0.0918 (inactive); z-score [5]: 1.91 (inactive); composite z-score [6]: 1.56; composite z-score [7]: 0.271; composite z-score [8]: 0.407; composite z-score [9]: 0.854; composite z-score [10]: 0.17

Q: Which composite z-score [1] does the source give for `COCCOC(=O)N1C(=O)[C@@]2(c3cc(C#CCNC(N)=O)ccc31)[C@H](C(N)=O)[C@H]1C(=O)O[C@H](c3ccccc3)[C@H](c3ccccc3)N1[C@@H]2c1ccccc1OCCO` here?
A: 0.273

Q: What about the z-score [2] of the same compound?
A: 0.406 (inactive)

Q: What about the z-score [3] of the same compound?
A: -0.0139 (inactive)

Q: What about the z-score [4] of the same compound?
A: -0.465 (inactive)

Q: And the z-score [5]?
A: 0.0355 (inactive)

Q: And the composite z-score [6]?
A: 0.0571

Q: What about the composite z-score [7] of the same compound?
A: 0.183

Q: What about the composite z-score [8] of the same compound?
A: 0.112

Q: And the composite z-score [9]?
A: 0.25

Q: And the composite z-score [10]?
A: 0.878

Q: What does the source list for `C=CC[C@]1(C(=O)N2CCCCC2)N=C(c2ccc(OCCCO)cc2)O[C@H]1c1ccccc1CN=[N+]=[N-]`?
A: composite z-score [1]: 0.518; z-score [2]: -4.07 (inactive); z-score [3]: -1.44 (inactive); z-score [4]: 1.45 (inactive); z-score [5]: 1.86 (inactive); composite z-score [6]: 0.997; composite z-score [7]: 0.121; composite z-score [8]: 0.0016; composite z-score [9]: 0.361; composite z-score [10]: -0.27

Q: Which composite z-score [1] does the source give for `COc1ccc(CCNC(=O)[C@@]2(Sc3ccc(C)cc3)CC(=O)N(Cc3ccccc3C(F)(F)F)[C@@H]2c2ccc(CO)cc2I)cc1` here?
A: -0.0049

Q: What about the z-score [2] of the same compound?
A: -1.53 (inactive)

Q: And the z-score [3]?
A: 1.02 (inactive)

Q: What about the z-score [4] of the same compound?
A: 0.362 (inactive)

Q: And the z-score [5]?
A: 2.7 (inactive)

Q: What about the composite z-score [6] of the same compound?
A: -0.975

Q: What about the composite z-score [7] of the same compound?
A: 0.0714

Q: What about the composite z-score [8] of the same compound?
A: -1.13

Q: What about the composite z-score [9] of the same compound?
A: -0.702

Q: What about the composite z-score [10] of the same compound?
A: -0.649

Q: Which composite z-score [1] does the source give for `C=C(/C(=C/C[C@H](OC(=O)c1ccncc1)c1ccc(CO)o1)c1cnc2ccccc2c1)C(C)C` here?
A: 0.49

Q: And the z-score [2]?
A: -0.259 (inactive)

Q: And the z-score [3]?
A: -0.747 (inactive)

Q: And the z-score [4]?
A: 1.58 (inactive)

Q: What about the z-score [5] of the same compound?
A: 0.0737 (inactive)

Q: And the composite z-score [6]?
A: 1.42

Q: What about the composite z-score [7] of the same compound?
A: 0.0993

Q: And the composite z-score [8]?
A: 0.353

Q: And the composite z-score [9]?
A: 0.491

Q: And the composite z-score [10]?
A: 1.97

Q: For `CC[C@@H]1C=C(C(=O)O)[C@H](c2ccc(C#N)cc2)N1S(=O)(=O)c1ccc(C)cc1`, which composite z-score [1] is on record?
A: 0.413

Q: What about the z-score [2] of the same compound?
A: -0.857 (inactive)

Q: And the z-score [3]?
A: 0.24 (inactive)

Q: And the z-score [4]?
A: -0.975 (inactive)

Q: And the z-score [5]?
A: -0.397 (inactive)

Q: And the composite z-score [6]?
A: 0.569

Q: And the composite z-score [7]?
A: -0.157

Q: What about the composite z-score [8] of the same compound?
A: 1.26

Q: And the composite z-score [9]?
A: 1.65

Q: What about the composite z-score [10] of the same compound?
A: 0.0698

Q: For `COc1cc(NN2C(C(O)c3ccc(N(C)C)cc3)C=CC3C(=O)N(c4ccccc4)C(=O)C32)cc(OC)c1OC` (stereo not given), which composite z-score [1] is on record?
A: 0.0759

Q: What about the z-score [2] of the same compound?
A: -2.89 (inactive)

Q: And the z-score [3]?
A: -0.414 (inactive)

Q: What about the z-score [4] of the same compound?
A: -0.136 (inactive)

Q: What about the z-score [5] of the same compound?
A: -0.259 (inactive)

Q: And the composite z-score [6]?
A: 0.535

Q: What about the composite z-score [7] of the same compound?
A: 0.242

Q: What about the composite z-score [8] of the same compound?
A: -0.223

Q: What about the composite z-score [9] of the same compound?
A: 0.419

Q: And the composite z-score [10]?
A: -0.254

Q: For `CC(C)NC(=O)[C@@]1(c2ccc([N+](=O)[O-])cc2)CC(=O)N(C2CCCCC2)[C@@H]1c1ccc(CO)cc1`, which composite z-score [1] is on record?
A: 0.34

Q: What about the z-score [2] of the same compound?
A: -2.26 (inactive)

Q: What about the z-score [3] of the same compound?
A: -0.177 (inactive)

Q: And the z-score [4]?
A: 1.09 (inactive)

Q: What about the z-score [5] of the same compound?
A: -0.0351 (inactive)

Q: What about the composite z-score [6] of the same compound?
A: 0.119

Q: And the composite z-score [7]?
A: -0.12

Q: And the composite z-score [8]?
A: 0.574

Q: And the composite z-score [9]?
A: 0.5

Q: What about the composite z-score [10] of the same compound?
A: 1.68

Q: With `COC(=O)[C@@]1(Cc2ccc(OC)cc2)[C@H]2c3cc(C(=O)N4CCCC4)n(CCc4c[nH]c5ccc(O)cc45)c3C[C@H]2CN1C(=O)c1ccccc1` as the compound, how does the composite z-score [1] read?
A: 0.431

Q: And the z-score [2]?
A: -0.759 (inactive)

Q: And the z-score [3]?
A: 0.34 (inactive)

Q: And the z-score [4]?
A: 0.587 (inactive)

Q: What about the z-score [5] of the same compound?
A: -0.397 (inactive)

Q: And the composite z-score [6]?
A: 0.971

Q: What about the composite z-score [7] of the same compound?
A: 0.192

Q: What about the composite z-score [8] of the same compound?
A: 0.132

Q: And the composite z-score [9]?
A: 0.318

Q: What about the composite z-score [10] of the same compound?
A: -0.229

Q: Which composite z-score [1] does the source give for `C=CCNC(=O)[C@@H]1[C@H]2C(=O)O[C@H](c3ccccc3)[C@H](c3ccccc3)N2[C@H](c2ccc(OCCO)cc2)[C@@]12C(=O)N(C(=O)OCCOC)c1ccc(C#Cc3ccc(OC)cc3)cc12` here?
A: 0.0609

Q: What about the z-score [2] of the same compound?
A: -2.81 (inactive)

Q: What about the z-score [3] of the same compound?
A: 0.543 (inactive)

Q: And the z-score [4]?
A: 0.476 (inactive)

Q: What about the z-score [5] of the same compound?
A: -0.222 (inactive)

Q: What about the composite z-score [6] of the same compound?
A: 0.613

Q: And the composite z-score [7]?
A: 0.0497

Q: And the composite z-score [8]?
A: 0.105

Q: And the composite z-score [9]?
A: -0.0165

Q: What about the composite z-score [10] of the same compound?
A: 1.88

Q: For `CCCC=C(CCC)[C@@H](NC(=O)c1cccs1)c1ccc(C(=O)OC)cc1`, which composite z-score [1] is on record?
A: 0.535

Q: What about the z-score [2] of the same compound?
A: -0.268 (inactive)

Q: What about the z-score [3] of the same compound?
A: -0.473 (inactive)

Q: And the z-score [4]?
A: -0.951 (inactive)

Q: And the z-score [5]?
A: 0.158 (inactive)

Q: What about the composite z-score [6] of the same compound?
A: 0.373

Q: And the composite z-score [7]?
A: 0.375

Q: And the composite z-score [8]?
A: 0.657

Q: And the composite z-score [9]?
A: 0.183

Q: And the composite z-score [10]?
A: -0.83

Q: With `COC(=O)C1=CC(CCCO)=CC(c2cccs2)N(Cc2cccc(OC(F)(F)F)c2)C=C1C(=O)OC` (stereo not given) as the compound, how does the composite z-score [1] read?
A: 0.237

Q: And the z-score [2]?
A: -3.26 (inactive)

Q: What about the z-score [3] of the same compound?
A: 0.759 (inactive)

Q: And the z-score [4]?
A: -0.815 (inactive)

Q: And the z-score [5]?
A: 0.0187 (inactive)

Q: What about the composite z-score [6] of the same compound?
A: 1.93

Q: What about the composite z-score [7] of the same compound?
A: -0.0619

Q: What about the composite z-score [8] of the same compound?
A: 1

Q: And the composite z-score [9]?
A: 1.56

Q: What about the composite z-score [10] of the same compound?
A: -0.403

Q: For `C=CCC(OC(C)=O)[C@@H]1[C@@H](N(Cc2cc3ccccc3o2)C(=O)Cc2ccc(F)cc2)c2cc(OCCCO)ccc2N1C(=O)Cc1ccc2ccccc2c1` (stereo not given in full), which composite z-score [1] is on record?
A: -0.314

Q: And the z-score [2]?
A: -0.327 (inactive)

Q: What about the z-score [3] of the same compound?
A: -0.467 (inactive)

Q: And the z-score [4]?
A: 2.08 (inactive)

Q: What about the z-score [5] of the same compound?
A: 0.926 (inactive)

Q: What about the composite z-score [6] of the same compound?
A: 0.655

Q: And the composite z-score [7]?
A: -0.0963

Q: And the composite z-score [8]?
A: -1.16

Q: What about the composite z-score [9] of the same compound?
A: -0.337

Q: What about the composite z-score [10] of the same compound?
A: 0.0162

Q: For `CCCCCCc1nc(Cc2cc(OC)c(OC)c(OC)c2)cc2c1[Si](C(C)C)(C(C)C)OC2`, which composite z-score [1] is on record?
A: 0.03

Q: And the z-score [2]?
A: -5.33 (inactive)

Q: What about the z-score [3] of the same compound?
A: -0.012 (inactive)

Q: And the z-score [4]?
A: 0.498 (inactive)

Q: What about the z-score [5] of the same compound?
A: -0.419 (inactive)

Q: What about the composite z-score [6] of the same compound?
A: 0.0761

Q: What about the composite z-score [7] of the same compound?
A: 0.0973

Q: And the composite z-score [8]?
A: 0.108

Q: What about the composite z-score [9] of the same compound?
A: -0.282

Q: And the composite z-score [10]?
A: 0.724
